PINK1 expr mod: modulators of PINK1 expression; hit rate 0.2% among 410,000; PINK1 immunofluorescence, high-content cytometry, 24 h; Potency, µM (series often up to 76.6 µM), without a hit: at the highest dose activation (PINK1 increase), most hits filed as activators; AID 624263; active means well fitted activation curve with a large enough effect; inconclusive means small, poorly fitted or top-dose-only effect; cell line not stated here; further: % of control where 0% means no effect; nearly all actives have a fitted effect of over 65% in size
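Cells are seeded, rested 12 hours, then given compound at five concentrations or DMSO for 24 hours. After fixation, blocking and antibody staining, PINK1 amount and mitochondrial localization are scored; CCCP serves as control.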
VP16 counter: Gal4-VP16 reporter inhibition counter-screen. Drosophila S2 Gal4-VP16 UAS-luciferase, luminescence, 20 h. Potency, µM (highest dose often 53.6 µM), inactives show top-dose activity, negative = inhibition, hits mostly inhibitors. hit rate 3.5% among 310,000;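 further: Gal4-VP16 expression switched on by copper sulfate through the metallothionein promoter; on the % scale 0 is the no-effect control and ±100 the full control effect; nearly all actives have a fitted effect of over 50% in size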
ClpP mod: qHTS Assay for Activators of ClpP; purified B. subtilis ClpP, FRET peptide cleavage, 20 min; Potency, µM (highest dose often 57.5 µM), without a hit: at the top dose activity change, negative = active; hit rate 1.9% among 340,000; active means well fitted falling curve with a large enough effect; inconclusive means small, poorly fitted or top-dose-only effect; inactive means no such curve, though single readings can be large or run the other way; further: the source files actives as falling curves though it sought activators and does not explain the sign; nearly all actives have a fitted effect of over 65% in size
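Buffer: 100 mM Tris/HCl pH8, 100 mM KCl, 0.05% low protease BSA, 2.5% glycerol, 0.01% Tween-20. ClpP 10 microg/mL final; 20 min RT; delta FRET normalized to ADEP and DMSO controls.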
Sfp PPTase inh: inhibitors of Bacillus subtilis Sfp phosphopantetheinyl transferase; AID 1490; Biochemical Sfp PPTase activity, qHTS; Q9F4F7; Potency, µM, for inactives: largest response in the series, negative = inhibition, most hits filed as inhibitors; hit rate 3.5% among 310,000;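 further: the enzyme is Sfp with the accession as filed and its product quenches rhodamine fluorescence; 0% = enzyme reaction without inhibitor and -100% = no enzyme wells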
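Fluorescence-quenching assay with 15 nM Sfp, 5 uM rhodamine-CoA and 12.5 uM BHQ-2-labelled ybbR peptide in pH 7.6 Hepes/MgCl2 buffer. Enzyme was pre-incubated with compound for 15 min at room temperature. Rate was taken from the 30-min fluorescence change (525/598 nm).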
Epigenetic derep: regulators of epigenetic silencing causing reporter derepression in mouse cells; murine LDR cells, GFP reporter derepression, 30 h; Potency, µM (highest dose often 53.9 µM), without a hit: top-dose GFP activation, most hits filed as activators; hit rate 0.2% among 280,000; further: % of control where 0% means no effect; nearly all actives have a fitted effect of over 60% in size
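Reporter derepression read as number of fluorescent GFP-positive objects, 20-120 um in size, counted by laser-scanning cytometer. Mouse LDR line with an epigenetically silenced CMV-GFP locus; compound incubation 30 h, 37 C.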
RORgamma inh: ROR gamma (mouse) transcription inhibition; Drosophila S2 Gal4-RORgamma UAS-luciferase reporter, 20 h; Potency, µM (series often up to 53.6 µM), for inactives: at the top dose activity change, negative = inhibition, hits mostly inhibitors; hit rate 5.4% among 310,000; further: on the % scale 0 is the no-effect control and ±100 the full control effect; nearly all actives have a fitted effect of over 60% in size
Target sequence (P51450 whole entry, looked up, the tested form may be a part): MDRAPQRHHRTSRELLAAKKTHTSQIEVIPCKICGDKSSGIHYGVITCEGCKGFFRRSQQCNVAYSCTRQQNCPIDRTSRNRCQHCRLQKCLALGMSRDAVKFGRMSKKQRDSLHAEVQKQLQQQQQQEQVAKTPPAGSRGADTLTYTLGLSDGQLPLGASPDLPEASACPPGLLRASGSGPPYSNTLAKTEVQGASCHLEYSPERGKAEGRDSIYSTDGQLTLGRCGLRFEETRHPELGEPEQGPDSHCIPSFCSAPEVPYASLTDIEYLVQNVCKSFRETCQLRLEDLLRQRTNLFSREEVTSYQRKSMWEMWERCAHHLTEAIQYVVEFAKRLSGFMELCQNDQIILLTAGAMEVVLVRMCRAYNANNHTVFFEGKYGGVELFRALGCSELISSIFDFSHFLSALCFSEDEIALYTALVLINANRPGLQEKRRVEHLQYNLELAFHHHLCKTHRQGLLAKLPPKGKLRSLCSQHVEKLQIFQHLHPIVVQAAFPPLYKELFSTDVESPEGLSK
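Read-out: Photinus luciferase luminescence; inhibitors lower reporter signal. Insect Schneider cells with Gal4-ROR gamma fusion under metallothionein promoter, UAS reporter; 700 uM final copper sulfate induction, 20 hr, ambient temperature.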
* = called active by the depositor; u = inconclusive; x = no result given; [ ] = dose if it differs, or a comment. This is a sample that favours compounds with a hit; in the whole collection about 8.1% have one here. Unless noted, the call rests on the fitted dose curve; in most records, active means well fitted curve in the direction sought with a large enough effect; inconclusive means small, poorly fitted or top-dose-only effect, or another doubt; inactive means no such curve, though single readings can be large; an effect the other way counts as inactive or inconclusive. Potency means the concentration at half of the fitted maximal effect.

SMILES | PINK1 expr mod | VP16 counter | ClpP mod | Sfp PPTase inh | Epigenetic derep | RORgamma inh
O=C(CN1C(=O)/C(=C\c2ccc(F)cc2)Oc2ccccc21)N1CCN(c2ccccn2)CC1 | 9% | -11% | 22µM* | 20% | 0% | 0%
COc1cccc(C(=O)CC(=O)C(=O)Nc2cc(OC)ccc2OC)c1 | 1% | u | x | 7% | x | 11µM*
Cc1ccc(OCC(=O)NCC2(N(C)C)CCCCC2)cc1C | -2% | x | -1% | x | -3% | x
O=C(NC(=S)NCCN1CCOCC1)c1ccccc1Br | 3% | 0% | 25µM* | 3% | -1% | -22%
O=C(NCC1CCC2(CCN(Cc3cccc4cccnc34)CC2)O1)c1ccco1 (stereo unspecified) | 1% | x | x | x | x | x
CSc1ccccc1NC(=S)Nc1cc(C)cc(C)c1 | -1% | 14µM* | -1% | 21% | -4% | 6.3µM*
CC(=O)NC(C)CCc1ccccc1 (stereo unspecified) | 0% | -1% | x | 23% | -2% | -12%
O=C(CCCn1c(=S)[nH]c2cc3c(cc2c1=O)OCO3)N1CCN(c2ccccn2)CC1 | 1% | u | 4% | 7% | 0% | 13µM*
O=C(Cn1nc(C(F)(F)F)c2c1CCCC2)Nc1cccc(Cl)c1 | 13% | x | -3% | x | -1% | x
COc1cc(OC)c(C2CC(=O)N3CN(c4ccccc4)CSC3=C2C#N)cc1OC (stereo unspecified) | -3% | 14% | -2% | 3.2µM* | 2% | -8%
COc1ccc2c(c1)O[C@H](c1cccc(C(F)(F)F)c1)[C@@H](O)C2=O | x | -5%[10 µM] | x | 19% | 0%[10.1 µM] | 4%[10 µM]
O=C(COc1cccc2ccccc12)Nc1nc2ccccc2[nH]1 | -1% | 11µM* | -3% | 10% | 2% | 10µM*
COc1ccccc1CN(Cc1nc2ccccc2c(=O)[nH]1)C(=O)Nc1cccc(C)c1 | 3%[38.3 µM] | 6% | -1% | 4% | 0% | 7.1µM*
Cc1ccc(-n2ncc(N(C)C)c(Cl)c2=O)cc1 | -2% | u | 3% | 18% | -1% | 11µM*
c1ccc(C2=NNC(c3ccccn3)=NN2)nc1 | -1% | u | 1% | 13µM* | x | u
O=C(CNC(=S)NC(=O)c1ccccc1Br)c1ccccc1 | 9% | -5% | x | u | -2% | 20%
COc1cc(NC(=O)c2nnn(CC(=O)Nc3ccccc3)c2N)cc(OC)c1 | u | x | 7% | x | 5% | x
CCS(=O)(=O)N1Cc2ccccc2CC1C(=O)Nc1nc2ccc(C)cc2s1 (stereo unspecified) | 2% | u | -4% | -3% | -1% | 1.3µM*
COc1ccccc1CN1CCN(Cc2ccco2)CC1 | 0% | -1% | -1% | u | x | 1%
NC(=S)Cc1nc2n(n1)Cc1ccccc1-2 | 7%[38.3 µM] | 7% | -2% | 56µM* | 0% | -3%
COc1ccc(-c2coc3c(C(=O)Nc4ccc(OC)nc4)cccc23)c(C)c1 | 2% | x | -27% | x | x | x
CCCN1CCCc2cc(CN(CCCN3CCOCC3)C(=O)Nc3ccc(CC)cc3)ccc21 | 26% | x | -8% | x | -1% | x
CCn1cc(C(=O)NCCc2ccc(OC)c(OC)c2)c(=O)c2cc(S(=O)(=O)N3CCC(C)CC3)ccc21 | 2% | x | -14% | x | -2% | x
Cn1c(CCN2CCOCC2)nc2cc(NS(=O)(=O)c3ccccc3)ccc21 | 3% | -3% | x | 27% | -1% | 6%
CN(CCC#N)C(=S)Nc1ccc(Oc2ccccc2)cc1 | 2% | 19% | -2% | 8% | 0% | 36%
COc1cccc(CN(Cc2ccco2)C(c2ccc(F)cc2)c2nnnn2C(C)(C)C)c1 (stereo unspecified) | 9% | 2.8µM* | 2% | -4% | 0% | -3%

High-throughput results from PubChem BioAssay.
